# In all, about 220,000 compounds went through this assay and about 530 (0.24%) were called active. Cut-off read from the data, not from the text of the source: active = inhibition above about 13%; inconclusive = no clear call, values can overlap the other calls; inactive = below that. The list comes from a sample in which actives are over-represented; it also holds similar structures and randomly drawn compounds. Entries with a potency or affinity are not part of this list.
# Target: Bifunctional protein GlmU (Mycobacterium tuberculosis (strain ATCC 25618 / H37Rv)) (UniProt P9WMN3)
# Sequence (P9WMN3 whole entry, looked up): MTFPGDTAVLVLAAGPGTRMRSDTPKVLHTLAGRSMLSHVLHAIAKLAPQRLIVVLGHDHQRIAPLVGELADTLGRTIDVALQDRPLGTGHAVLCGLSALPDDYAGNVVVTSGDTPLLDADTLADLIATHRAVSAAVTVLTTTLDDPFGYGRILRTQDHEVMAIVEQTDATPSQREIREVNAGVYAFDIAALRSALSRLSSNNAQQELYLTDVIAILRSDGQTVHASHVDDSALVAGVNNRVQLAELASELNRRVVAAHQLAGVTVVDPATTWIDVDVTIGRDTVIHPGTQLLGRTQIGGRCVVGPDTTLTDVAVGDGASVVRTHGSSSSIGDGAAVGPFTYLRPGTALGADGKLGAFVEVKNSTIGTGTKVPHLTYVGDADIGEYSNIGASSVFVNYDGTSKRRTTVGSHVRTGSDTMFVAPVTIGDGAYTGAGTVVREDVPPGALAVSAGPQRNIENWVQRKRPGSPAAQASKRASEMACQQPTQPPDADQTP
# Assay: inhibition of mycobacterial GlmU enzyme – biochemical, glucosamine-1-phosphate acetyltransferase (AID 1376);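 note: 0% = complete reaction with vehicle and 100% = reaction without substrate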
# Conditions: M. tuberculosis GlmU acetyltransferase enzyme assay; stronger effect = higher value;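 tested at 30 µM in the primary screen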
row,Compound,inhibition
1,C/C=C(/C)C(=O)Nc1cccc(C2=NOC3(C2)C[C@H](C(N)=O)N(C(=O)COc2ccc(Cl)cc2)C3)c1 (some centres undefined),-3.89% (inactive)
2,CCOc1ccc(C2CC(c3ccc(F)cc3)Nc3nc(N)nn32)cc1 (centres undefined),2.32% (inactive)
3,CCCCN(CC)Cc1ccc(CNC(=S)Nc2cccc(F)c2)o1,-3.9% (inactive)
4,Cc1ccc(C(=O)NC(=S)NNC(=O)CC#N)cc1,-2.12% (inactive)
5,CC(C)C(=O)N1N=C2CCCCC2C1(O)C(F)(F)F (centres undefined),-2.41% (inactive)
6,CN(C)c1cc(Nc2cccc(O)c2)c([N+](=O)[O-])c2nonc12,-3.39% (inactive)
7,CCn1c2ccccc2c2cc(NC(=O)CSc3nnc(-c4ccc(OC)cc4)n3N)ccc21,1.4% (inactive)
8,Cc1ccc(-c2csc3ncnc(OCC(=O)NC(=O)NCc4ccco4)c23)cc1,2.74% (inactive)
9,C=C(C)C(=O)Nc1cccc(C2=NOC3(C2)C[C@@H](C(N)=O)N(C(=O)CC(c2ccccc2)c2ccccc2)C3)c1 (some centres undefined),14.4% (active)
10,CCOc1ccc(NC(=S)N2CCc3cc(OC)c(OC)cc3C2COc2ccc3c(C)cc(=O)oc3c2)cc1 (centres undefined),1.27% (inactive)
11,CCOC(=O)C1CCN(c2cc(C)nc3cc(-c4cccc(F)c4)nn23)CC1,0.46% (inactive)
12,O=C(/C=C/c1ccco1)Nc1cccnc1Cl,0.97% (inactive)
13,CCCCC(=O)Nc1ncc(Br)s1,0.1% (inactive)
14,O=C(O[C@@H]1OC2COC(=O)c3cc(O)c(O)c(O)c3-c3c(cc(O)c(O)c3O)C(=O)O[C@@H]([C@H]1O)[C@@H]2O)c1cc(O)c(O)c(O)c1,30.4% (inactive)
15,CN1CCSc2ccc(C(=O)Nc3cc(F)ccc3F)cc21,-5.68% (inactive)
16,CC(C)NC(=O)CSc1nnc2sc3ccccc3n12,7.28% (inactive)
17,Cn1cc(/C=N/NC(=O)c2ccc(C#N)cc2F)c2ccccc21,1.51% (inactive)
18,NNC(=O)c1cc2sccc2s1,14% (active)
19,COc1ccc(-c2nnc3ccc(SCC(=O)NCc4ccco4)nn23)cc1,-0.33% (inactive)
20,CCc1ccc(OCC(=O)c2c(O)c3ccccc3oc2=O)cc1,-0.96% (inactive)
21,CCc1sc(-c2ccccc2)nc1C(=O)OC,-3.08% (inactive)
22,CCCS(=O)(=O)Nc1cccc(-c2nc3cccnc3s2)c1,3.55% (inactive)
23,O=C(CSc1ccccc1C(=O)O)NCC1CCCCC1,-4.3% (inactive)
24,O=C1NC(=O)N(c2ccccc2)C(=O)/C1=C\c1ccc([N+](=O)[O-])o1,16.7% (inactive)

row,Compound,inhibition
1,CC(=O)Nc1cccc(NC(=O)CSc2ccc(C(F)(F)F)cc2[N+](=O)[O-])c1,1.81% (inactive)
2,O=C(CSc1nnc(-c2ccc(OC(F)F)cc2)o1)NCc1cccs1,-1.34% (inactive)
3,COc1cc2c(cc1NS(=O)(=O)N1CCCCC1)oc1ccccc12,14.6% (active)
4,Cc1cccc(Cn2c(N3CCc4ccccc4C3)nc3c2c(=O)[nH]c(=O)n3C)c1,2.16% (inactive)
5,Fc1ccc(OCc2nn3cnnc3s2)cc1,18.4% (active)
6,O=C(O)c1cc(-c2ccc(/C=C3/SC(=S)N(Cc4ccccc4)C3=O)o2)ccc1Cl,17% (inactive)
7,O=c1oc2ccccc2c2oc3cc(O)c(O)cc3c12,2.91% (inactive)
8,O=C(CNCC1CCCO1)N1CCCc2ccccc21 (centres undefined),1.14% (inactive)
9,O=C(NCc1ccc2c(c1)OCO2)c1cc(-c2ccc(Cl)cc2Cl)on1,-0.34% (inactive)
10,ON=Cc1cccn1-c1ccccc1,2.34% (inactive)
11,N#Cc1cc(C(=O)c2cc(Cl)ccc2O)cn(CC2CCCO2)c1=O (centres undefined),1% (inactive)
12,COc1cc2nc(C3CCC3)n(NC(=O)C3CCC(OC)CC3)c(=O)c2cc1OC (centres undefined),0.09% (inactive)
13,O=C(OCC(=O)N1CCN(C(=O)c2ccco2)CC1)c1cn(-c2ccccc2)nc1-c1ccccc1,9.88% (inactive)
14,CCOC(=O)C1=C(C)N(C)C(=O)NC1c1c(C)nn(-c2ccccc2)c1C (centres undefined),-0.97% (inactive)
15,CCC(C)(C)NC(=O)C(c1ccccc1)N(Cc1cccnc1)C(=O)c1csnn1 (centres undefined),0.49% (inactive)
16,Cc1ccc(/C=N/NC(=O)C(C)Oc2ccccc2[N+](=O)[O-])s1 (centres undefined),-0.21% (inactive)
17,Cc1oc2c(C)c(O)ccc2c(=O)c1-c1cnn(-c2ccccc2)c1,-1.79% (inactive)
18,COC(=O)/C=C/c1ccc(-n2cncn2)cc1,0.5% (inactive)
19,CC(=O)c1cccc(NC(=O)N2CCC(c3nnc(SCC(N)=O)n3C)CC2)c1,12.8% (active)
20,CC(=O)c1ccc(S(=O)(=O)N2CCNCC2)cc1,1.28% (inactive)
21,CN(CC(=O)Nc1cccc(F)c1)C(=O)CCCc1cccs1,-1.08% (inactive)
22,O=C(CN1CCN(c2ccc(Cl)cc2)CC1)NCc1ccccc1,1.83% (inactive)
23,Cc1ccc(OCC(=O)c2c(O)c3ccccc3oc2=O)cc1C,0.96% (inactive)
24,Cc1cc(Cl)ccc1OCC(=O)OCC(=O)Nc1ccc(F)c([N+](=O)[O-])c1,4.62% (inactive)

row,Compound,inhibition
1,COc1cc(S(=O)(=O)N2CCOCC2)ccc1NC(=O)CSc1nnc(N)s1,10.7% (inactive)
2,Cc1ccc(S(=O)(=O)N(C)C/N=C(\N)N[N+](=O)[O-])cc1,-3.35% (inactive)
3,CC1CCN(c2nnc(-c3ccccc3)c3ccccc23)CC1,0.97% (inactive)
4,O=C(CSc1nc2ccccc2s1)CSc1nc2ccccc2s1,-0.56% (inactive)
5,O=C(NC(=S)Nc1cc(S(=O)(=O)N2CCOCC2)ccc1N1CCOCC1)c1ccco1,1.22% (inactive)
6,O=C(COc1ccc(S(=O)(=O)NC2CCCCC2)cc1)N1CCN(c2ccc(F)cc2)CC1,-2.74% (inactive)
7,S=c1[nH]nc(COc2ccc(Cl)cc2)o1,13.3% (active)
8,CC(=O)c1c(C)[nH]c(C(=O)COC(=O)CCCOc2ccccc2)c1C,7.27% (inactive)
9,c1cncc(-c2nnc3n2CCC3)c1,-0.26% (inactive)
10,Cc1sc2nc(SCc3nnc(-c4cccs4)o3)n(C3CCCC3)c(=O)c2c1C,-5.93% (inactive)
11,O=c1cc(O)c2ccc(O)cc2o1,4.26% (inactive)
12,Cn1c(SCC(N)=O)nnc1C1CCN(C(=O)NCc2ccccc2)CC1,2.81% (inactive)
13,Cc1cccc(S(=O)(=O)Nc2cccc3c2C(=O)c2ccccc2-3)c1,2.87% (inactive)
14,Cc1[nH]ccc(=O)c1OCc1c(Cl)cccc1Cl,-3.63% (inactive)
15,Cc1ccc(OCC(=O)Nc2ccc3c(c2)OCO3)c(C)c1,7.84% (inactive)
16,Cc1cccc2cc3c(NC(=O)CC(C)C)nn(C)c3nc12,0.35% (inactive)
17,c1ccc(CCn2nnnc2C(c2cccnc2)N2CCN(c3ccccc3)CC2)cc1 (centres undefined),-3.96% (inactive)
18,Cc1cc(C)c(OCCN2C(=O)NC(C)(C)C2=O)c(Cl)c1,14.1% (active)
19,CCOC(=O)C1=C(C)N(C)C(=O)NC1c1c(C)nn(-c2ccc(C)cc2)c1Cl (centres undefined),3.87% (inactive)
20,CCn1c(C)cc(/C=C2/SC(=S)NC2=O)c1C,1.44% (inactive)
21,Cc1c(N=Nc2c(-c3ccc([N+](=O)[O-])cc3)[nH]n(C(N)=S)c2=O)cccc1[N+](=O)[O-],14.5% (active)
22,CCCCN(C)CCC(=O)Nc1ccc(F)c(F)c1,0.07% (inactive)
23,C=C(Cl)COc1ccc2c(C)cc(=O)oc2c1,-5.17% (inactive)
24,CC1(C)Cc2c(C#N)c(N)n(-c3ccccc3)c(=O)c2CO1,-3.12% (inactive)

row,Compound,inhibition
1,O=C(Nc1cccc([N+](=O)[O-])c1)c1ccccc1,-2.61% (inactive)
2,O=S(=O)(c1ccccc1)c1cc(O)ccc1O,12.9% (active)
3,Cc1cc(NC(=O)c2cc(-c3ccc(C)s3)nc3ccccc23)no1,2.43% (inactive)
4,CS(=O)(=O)c1nsc2nc(=O)c(/C=C3\C=Nc4ccccc43)c(N)n12,9.05% (inactive)
5,CC(C)OC(=O)c1cccc(C(=O)Nc2cccc(NC(=O)c3cccc(C(=O)OC(C)C)n3)n2)n1,2.69% (inactive)
6,CC1(C)OC(=O)C(=Cc2ccc(-c3ccc(Cl)c(C(=O)O)c3)o2)C(=O)O1,6.43% (inactive)
7,Cc1coc(NC(=O)CSc2nc(-c3ccncc3)cc(C(F)(F)F)c2C#N)n1,-2.15% (inactive)
8,N#CCCN(Cc1cccnc1)C(=S)NC(=O)C1CC1,-4.01% (inactive)
9,CCCCNC(=O)c1ccc(NC(C)=O)c(Cl)c1,-5.13% (inactive)
10,Cc1ccc(C(=O)COC(=O)CNC(=O)C(c2ccccc2)c2ccccc2)cc1[N+](=O)[O-],30.6% (active)
11,CCC(C)(NC(=O)CNC(C)=O)C(=O)NC1CCCCC1 (centres undefined),17.3% (active)
12,CSc1ccccc1NC(=O)Nc1ccc(F)c(Cl)c1,15% (active)
13,CC1CC(C)(C)NC(=S)N1CCCC(=O)Nc1ccc2c(c1)OCCO2 (centres undefined),-3.18% (inactive)
14,Cc1ccc(-c2nc(C)sc2CC(=O)NCc2ccco2)cc1,14.4% (active)
15,CCN(CC)c1ccc(/C=N/N2CCN(Cc3ccccc3)CC2)c(O)c1,-0.12% (inactive)
16,Cc1noc(C)c1COC(=O)CCOc1ccccc1,13.2% (active)
17,O=C(Nc1ccc(N2CCOCC2)cc1)Nc1ccc2nc(-c3ccco3)c(-c3ccco3)nc2c1,-3.2% (inactive)
18,COc1ccc(CCn2c(-c3cc([N+](=O)[O-])cc([N+](=O)[O-])c3)nc3nc4ccccc4nc32)cc1OC,1.37% (inactive)
19,CCOC(=O)C1Nc2ccc(C)cc2C2C=CCC12 (centres undefined),-1.77% (inactive)
20,CN1C(=O)NC(=O)/C(=C/c2ccc([N+](=O)[O-])s2)C1=O,-1.9% (inactive)
21,CCOC(=O)c1[nH]c2ccccc2c1NC(=O)c1ccc2c(c1)OCO2,-1.52% (inactive)
22,CC1CCc2c(sc3ncn(Cc4ccc(C(=O)O)cc4)c(=O)c23)C1 (centres undefined),-5.17% (inactive)
